In PMC7819943, “Rice protein-binding microarrays: a tool to detect cis-acting elements near promoter regions in rice” one finds binding signal data, which are given here for 42 sequences.

The full ranking holds about 39,000 sequences; the median of “fluorescence intensity (a.u.)” is about 4,300, and the highest 2% start at about 39,000. This excerpt belongs to a sample that is enriched for the highest values.

The assay deals with T1, OsSMF1 (Oryza sativa, UniProt Q6ZLB0 1-436).
T1 sequence: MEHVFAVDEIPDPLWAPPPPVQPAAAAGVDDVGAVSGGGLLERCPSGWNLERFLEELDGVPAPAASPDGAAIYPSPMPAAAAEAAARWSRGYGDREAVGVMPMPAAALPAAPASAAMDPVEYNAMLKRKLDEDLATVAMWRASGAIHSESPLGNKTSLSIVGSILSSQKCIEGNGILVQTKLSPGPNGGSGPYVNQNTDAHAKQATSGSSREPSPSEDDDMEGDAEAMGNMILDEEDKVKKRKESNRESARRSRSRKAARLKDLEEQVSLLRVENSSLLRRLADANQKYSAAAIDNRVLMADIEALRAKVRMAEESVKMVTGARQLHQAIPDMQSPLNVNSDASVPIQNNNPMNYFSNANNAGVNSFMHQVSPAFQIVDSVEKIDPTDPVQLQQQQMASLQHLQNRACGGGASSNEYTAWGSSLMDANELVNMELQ
Put plainly: protein-binding microarray (RPBM); PBS, 2% BSA, 51.3 ng/ul salmon testes DNA, 50 uM zinc acetate, 200 nM TF, 25 C, 1 h; high values mean tight binding. The following applies: protein: recombinant; tags: N-terminal polyhistidine and DsRed monomer fusion (pET32a); chain copies: 2; label: CyDye5-dUTP incorporated in the synthesized complementary strand; 3' TTTTT single-stranded linker to array surface; dsDNA, one strand shown. In outline: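 Transcription factors were each fused at the N-terminus to a polyhistidine tag plus DsRed and expressed in E. coli BL21-CodonPlus before Ni–NTA purification. Binding to a double-stranded custom Agilent array was carried out with 200 nM protein at 25 °C for 1 h in PBS, 2% BSA, salmon testes DNA and 50 µM zinc acetate. The binding signal is per-feature fluorescence intensity, in arbitrary units, on an Axon 4000B scanner.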
Turning to “GCCATCCTCACGCACACGCCACGTGCTCGACGAAATGCCGCGGAGTCACCTAGTGCAG”, the binding signal is 4190 fluorescence intensity (a.u.). Regarding “ATATACAGTACACGTTCTTGCCCTCATTGCCACATAGTACCGGAGTCACCTAGTGCAG”, the binding signal is 4020 fluorescence intensity (a.u.).

Turning to “ACAGGCGAGGGTGGAACCCCGCGTGGCGAGAGCGTTGCGGCGGAGTCACCTAGTGCAG”, the binding signal is 4270 fluorescence intensity (a.u.).

“GCGCCCTCCTCCTGCCACGTCGGTTCGCGTGCGCCACGGTCGGAGTCACCTAGTGCAG”: the binding signal is 19500 fluorescence intensity (a.u.).

For the sequence “GATATATATACGCGTTCATCAGCGTACGTTCTTATAGCTACGGAGTCACCTAGTGCAG”, the binding signal was 40100 fluorescence intensity (a.u.). With “GGCCGCGTAGGCGCCACATCAGCCAAAACCACCATCAAAACGGAGTCACCTAGTGCAG”, the binding signal is 4590 fluorescence intensity (a.u.).

Consider “GTATGGGTTCGAGGAGTGATGTGGTGATGGGCAAACCCATCGGAGTCACCTAGTGCAG”, for which the binding signal is 3300 fluorescence intensity (a.u.).

On to “TCCTTCCATACTGTATAAATACTTTGAAATTCTAATATAGCGGAGTCACCTAGTGCAG”, for which the binding signal is 44200 fluorescence intensity (a.u.).

On to “TACTATAGACTAGCAAATGCCAAATGACAAATTGCCAAGTCGGAGTCACCTAGTGCAG”, for which the binding signal is 15800 fluorescence intensity (a.u.). With “CATATTCTGATATTCCCATCCACGTCAGCATTTCCCCACCCGGAGTCACCTAGTGCAG”, the binding signal was 41000 fluorescence intensity (a.u.). Regarding “AAACAAAATAGCATAATCACTCACCGCGTCACACAGCGGGCGGAGTCACCTAGTGCAG”, the binding signal was 3720 fluorescence intensity (a.u.). Take “TAAAAGCCAAGCACCATCTCGAAGTCTTCTTCCTCCTCCACGGAGTCACCTAGTGCAG”: the binding signal is 12500 fluorescence intensity (a.u.).

Consider “AAGCGCACGCACACATATGCCACGCATTGACGCATGGCACCGGAGTCACCTAGTGCAG”, for which the binding signal was 5630 fluorescence intensity (a.u.). As to “AATGTGACCACGTCATCCCCTTCTTTCCCTTTCCCCTCTTCGGAGTCACCTAGTGCAG”, the binding signal was 33300 fluorescence intensity (a.u.). Consider “ACCAGGTGGCTACAGCTGGCTAAATACCCAGTCACTACCACGGAGTCACCTAGTGCAG”, for which the binding signal was 3680 fluorescence intensity (a.u.).

For the sequence “TTTATATAATAGTTACTTACTATACTATTAATACTTGATTCGGAGTCACCTAGTGCAG”, the binding signal was 16600 fluorescence intensity (a.u.). Consider “TATCATACAAATGACGACACCACACAAACGGCGGCCCAAGCGGAGTCACCTAGTGCAG”, for which the binding signal was 4320 fluorescence intensity (a.u.). In the case of “TCCCGCAGGAGTTCCACCCACGTGTCATAAACCATTACAGCGGAGTCACCTAGTGCAG”, the binding signal is 12800 fluorescence intensity (a.u.). For “GATCAATCATCCTTGTTCACAAGGCTGCCTGACATGGATGCGGAGTCACCTAGTGCAG”, the binding signal was 3730 fluorescence intensity (a.u.).

Turning to “CTTATCAGTCGTAGCTCAACCTATAAGAGGCCTAAATATACGGAGTCACCTAGTGCAG”, the binding signal was 32800 fluorescence intensity (a.u.). Turning to “TAGAGAAAGCAAAGCACATACATAGGCTAATTCTCCTTTACGGAGTCACCTAGTGCAG”, the binding signal is 39200 fluorescence intensity (a.u.).

As to “AGCGTCACCTCAATGCCACGTGTGATAAAGACCTAGTTAACGGAGTCACCTAGTGCAG”, the binding signal was 17200 fluorescence intensity (a.u.). Consider “CCCACGTGAGTAAGCTCCTCCCTGCTGGTTTGATTCCCTTCGGAGTCACCTAGTGCAG”, for which the binding signal was 4650 fluorescence intensity (a.u.).

For the sequence “CGTAACGCGATCGAGAACCGACTCAGCCGAGACTCATCGTCGGAGTCACCTAGTGCAG”, the binding signal is 3710 fluorescence intensity (a.u.).

With “ATTGAAAATTCTCTACTCTTTACACGTGTCCATCATCCCACGGAGTCACCTAGTGCAG”, the binding signal is 19100 fluorescence intensity (a.u.). In the case of “TTATTTTGGAACTGGACCTATCTAATTTCTCCTAGTCAGACGGAGTCACCTAGTGCAG”, the binding signal is 3780 fluorescence intensity (a.u.). Turning to “CCCCAGAAAGTCCCCATATTTCTAGGAACTTCCGTTCTAGCGGAGTCACCTAGTGCAG”, the binding signal was 13900 fluorescence intensity (a.u.). To “CGTCCGCAGCACGCCACGGTAGCGCGACACCCGGCCTTCCCGGAGTCACCTAGTGCAG” belongs 4600 fluorescence intensity (a.u.); to “TGGTACAAGGATTTGTCCTGTCAACATGGCAATCCTCTGCCGGAGTCACCTAGTGCAG”, 3360 fluorescence intensity (a.u.); to “TGTGATGTGGGCATGCGTGTGCGCACGTGTTCTATTGGTGCGGAGTCACCTAGTGCAG”, 17600 fluorescence intensity (a.u.). To “CAATAGACTTCAAGGAAGCATACCAATACCAGTAACCACACGGAGTCACCTAGTGCAG” belongs 40800 fluorescence intensity (a.u.). In the case of “GCTATTTATCTCATATGATGTCTTGGATGTTGTGTAGAAACGGAGTCACCTAGTGCAG”, the binding signal was 40600 fluorescence intensity (a.u.). To “TTTTCTTCTGTTCGTGTGCGTGCTCGCGCCTTTCTTGCTTCGGAGTCACCTAGTGCAG” belongs 4250 fluorescence intensity (a.u.); to “ATTCTTTTACCGCGTTGATGAATCGGATTCGTTCCGGTTTCGGAGTCACCTAGTGCAG”, 3360 fluorescence intensity (a.u.); to “GCCAAGCCAAACCAATCCAAGCCAAGCCAAATGAATGATTCGGAGTCACCTAGTGCAG”, 3150 fluorescence intensity (a.u.). As for “CCAGGATAAAATAAAGGTTGTATGTTACAAATGTTTGATCCGGAGTCACCTAGTGCAG”, the figure is 42200 fluorescence intensity (a.u.). As to “TTGTTAATTACCGCGATTGATGTCGAGCTTGCATTTTGATCGGAGTCACCTAGTGCAG”, the binding signal was 3540 fluorescence intensity (a.u.). To “CGTCGATGGCGTGCGTGAGAGCCTCCACGCCTTGCTGCCGCGGAGTCACCTAGTGCAG” belongs 4660 fluorescence intensity (a.u.). Take “GTAAATTTCATAAAATCCCACGTATTATGATTCAAATTGCCGGAGTCACCTAGTGCAG”: the binding signal was 5110 fluorescence intensity (a.u.). Take “CACACAGCCGCCCTTGCCGACCGCCACCGCCGCAACCGCACGGAGTCACCTAGTGCAG”: the binding signal is 3300 fluorescence intensity (a.u.). Turning to “CATCATCATCTCTTCTCCTCTCTCTCTCTCTTTCCTTTTCCGGAGTCACCTAGTGCAG”, the binding signal is 8580 fluorescence intensity (a.u.). As for “CGCCGCCTGCCCCTGCGCCTGCAGCCTCTGCGCCTCCTGCCGGAGTCACCTAGTGCAG”, the figure is 3560 fluorescence intensity (a.u.).
